# SW480 rerep: induces DNA re-replication in SW480 colon adenocarcinoma cells; 340,000 compounds, 1.8% hits; Potency, µM (titrated, usually from 46.1 µM), hits mostly activators; SW480 DNA re-replication, Hoechst DNA content imaging, 48 h; note: nearly all actives have a fitted effect of over 55% in size
#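 Hoechst fluorescence of nuclei (405 nm excitation, 500-530 nm emission) measured by plate-scanning imager after 48 hr compound exposure at 37 C; re-replication scored as increased number of nuclei with elevated intensity.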
# 12-LOX inh: inhibitors of human 12S-lipoxygenase ALOX12 | 580,000 compounds, 1.1% hits | Potency, µM (titrated, usually from 108 µM), most hits filed as inhibitors | AID 1671190 | P18054 | purified 12hLO, xylenol orange hydroperoxide absorbance
# Target sequence (P18054 whole entry, looked up): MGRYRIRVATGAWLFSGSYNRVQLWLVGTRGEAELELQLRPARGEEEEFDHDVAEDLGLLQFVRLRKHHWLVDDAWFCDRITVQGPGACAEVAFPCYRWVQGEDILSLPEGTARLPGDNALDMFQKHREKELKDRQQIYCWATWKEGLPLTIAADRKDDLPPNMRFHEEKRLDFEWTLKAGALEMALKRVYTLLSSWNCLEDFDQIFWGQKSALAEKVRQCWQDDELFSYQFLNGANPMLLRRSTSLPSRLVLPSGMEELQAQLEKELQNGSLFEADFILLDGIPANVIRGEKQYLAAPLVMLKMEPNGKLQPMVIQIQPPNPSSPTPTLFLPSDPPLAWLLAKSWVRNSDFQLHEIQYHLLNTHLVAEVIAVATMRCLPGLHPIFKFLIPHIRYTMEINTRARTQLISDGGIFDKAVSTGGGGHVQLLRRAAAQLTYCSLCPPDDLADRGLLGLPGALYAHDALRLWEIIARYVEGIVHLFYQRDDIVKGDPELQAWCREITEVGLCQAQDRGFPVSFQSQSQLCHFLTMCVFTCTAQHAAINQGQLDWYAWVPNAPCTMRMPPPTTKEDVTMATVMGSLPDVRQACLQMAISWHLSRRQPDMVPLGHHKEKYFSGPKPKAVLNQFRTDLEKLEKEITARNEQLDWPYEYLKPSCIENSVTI
#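 Hydroperoxide product was detected by ferrous iron/xylenol orange as the 573 to 405 nm absorbance ratio. Arachidonic acid at 40 uM (final) was turned over for 30 min at room temperature by 150 nM human 12hLO, pH 7.0 Hepes buffer, after 15 min compound preincubation.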
# KB-3-1 cytotox: KB-3-1 parental cell cytotoxicity; KB-3-1 viability, CellTiter-Glo ATP luminescence, 72 h; 400,000 compounds, 1.4% hits; AID 1347075; Potency, µM (doses to about 46.1 µM), most hits filed as cytotoxic; note: nearly all actives have a fitted effect of over 60% in size
#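 Screening of KB-3-1 cells (DMEM, 10% FBS, phenol-red free) ran from lowest to highest compound concentration; after 72 h at 37 °C viability was read luminescently and curves fitted.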
# KB-V1 MDR tox: KB-V1 MDR subline cytotoxicity. Potency, µM (doses to about 46.1 µM), actives largely listed as cytotoxic. KB-V1 MDR cells viability, CellTiter-Glo, 72 h. 400,000 compounds, 3.4% hits. AID 1347076; note: nearly all actives have a fitted effect of over 60% in size
#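 Luminescent ATP read-out (CellTiter-Glo, 10 min) measures survival of drug-selected KB-V1 MDR cells after 72 h, 37 degrees C compound exposure. Medium: phenol-red-free DMEM, 10% FBS. Values from fitted concentration-response curves.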
# MCF10A rereplic: inducers of DNA re-replication in MCF 10A breast cells. AID 624296. MCF 10A DNA re-replication, Hoechst nuclear intensity, 48 h. Potency, µM (titrated, usually from 46.1 µM), actives largely listed as activators. 350,000 compounds, 2.9% hits; note: nearly all actives have a fitted effect of over 50% in size
# PINK1 expr mod: modulators of PINK1 expression; PINK1 immunofluorescence, high-content cytometry, 24 h; Potency, µM (highest dose often 76.6 µM), usual class: activators; 410,000 compounds, 0.2% hits; AID 624263; active = well fitted activation curve with a large enough effect; inconclusive = small, poorly fitted or top-dose-only effect; cell line not stated here; note: nearly all actives have a fitted effect of over 65% in size
#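 A stable cell line was treated with compounds at 5 concentrations for 24 hours, with CCCP as control. PINK1 levels and mitochondrial localization were measured by immunofluorescence with mitochondrial, cell and nuclear markers after fixation, read by laser-scanning cytometry.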
# Numbers stand for hits; – = inactive; ? = inconclusive; · = not tested or not shown; ! = a repeat was not active; [ ] = remark or other dose. This is a sample that favours compounds with a hit; in the whole collection about 5.8% have one here. Unless noted, calls come from the whole dose curve; as a rule, active = well fitted curve in the direction sought with a large enough effect; inconclusive = small, poorly fitted or top-dose-only effect, or another doubt; inactive = no such curve, though single readings can be large; an effect the other way counts as inactive or inconclusive.
SMILES,SW480 rerep,12-LOX inh,KB-3-1 cytotox,KB-V1 MDR tox,MCF10A rereplic,PINK1 expr mod
COc1cccc(NC(=O)N2CCC(C(=O)Nc3ccc(C)cc3C)CC2)c1,–,–,–,15µM,–,–
Cc1ccc(NC(=O)CSc2nc(NS(=O)(=O)c3ccc(C)cc3)cc(=O)[nH]2)cc1,–,?,–,4.11µM,?,–
O=C(COC(=O)CCNS(=O)(=O)c1ccc(F)c(Cl)c1)Nc1c(Cl)cccc1Cl,·,–,·,·,·,·
Cn1cnc([N+](=O)[O-])c1S(=O)(=O)Oc1ccc(Cl)cc1,5.8µM,–,?,?,6.5µM,–
O=C1Nc2ccccc2CCC1n1nc(-c2ccc(Cl)cc2)ccc1=O (centres undefined),·,–,·,·,·,·
COc1cc(NC(=O)c2ccccc2)c(OC)cc1NC(=O)Cc1ccc(Br)cc1,?,–,–,–,11.6µM,–
CCN1CCN(C(=O)c2ccc3c(=O)n(Cc4ccccc4OC)c(=S)[nH]c3c2)CC1,–,?,–,–,?,–
Cc1ccc(NC(=O)c2nc3ccccc3nc2N2CCN(C)CC2)cc1Cl,·,–,·,·,·,·
O=C(Nc1ccc(Nc2ccccc2)cc1)c1cc([N+](=O)[O-])ccc1Cl,–,–,–,–,–,–
O=C(O)c1cccc(-n2sc3ccccc3c2=O)c1,?,11µM,?,–,?,–
CC(=O)N(CCC(c1ccco1)C(C)C)Cc1ccc(Cl)cc1 (centres undefined),–,?,–,?,4.1µM,–
COc1cccc(/C=C/c2nc(C#N)c(NCCCN3CCOCC3)o2)c1,·,–,·,·,·,·
CCCC(=O)Nc1nn(CC(C)C)c2nc3cc(C)ccc3cc12,–,?,–,–,?,–
CNc1ncnc(Sc2nc(N)nc3nc[nH]c23)c1[N+](=O)[O-],2.9µM,–,?,1µM,?,–
COc1cc(OC)c(C2CC(=O)N3CN(c4ccc(C)cc4)CSC3=C2C#N)cc1OC (centres undefined),–,–,–,–,–,–
CCOc1ccc(OCC)c(NC(=O)C2CCCN(C(=O)c3ccc(Cl)cc3)C2)c1 (centres undefined),–,–,–,7.31µM,–,–
O=C(O)CN1C(=O)C=CC1=O,·,–,–,–,·,–
COc1cc(C2NC(=O)C(C#N)=C(S)N2c2ccccc2)ccc1OC(C)C (centres undefined),–,14µM,–,–,?,–
CC1CCN(CCCn2c(=S)[nH]c3c(sc4ccc([N+](=O)[O-])cc43)c2=O)CC1,–,?,–,–,–,–
CC(C(=O)NC1C=CS(=O)(=O)C1)N1C(=O)/C(=C/c2ccc(Cl)cc2)SC1=S (centres undefined),–,40µM,–,?,?,–
CCOC(=O)c1cnc2ccc(OCC)cc2c1NCc1ccccc1OC,–,?,?,7.3µM,?,?
COc1ccc(C2CC(c3cccc(F)c3)=NN2c2ccc(S(N)(=O)=O)cc2)cc1 (centres undefined),2.31µM,31.6µM,?,–,2.06µM,–
CC(CO)(CO)NC(=O)COc1cc(O)c2c(=O)cc(-c3ccccc3)oc2c1,·,–,·,·,·,·
COc1cc(-c2noc(C)c2C#Cc2nccn2C)cc(OC)c1OC,?,–,9.2µM!,4.61µM!,16.4µM,–
Cn1c(=O)c2c(nc(N3CCN(c4ccccn4)CC3)n2Cc2ccc(Cl)cc2Cl)n(C)c1=O,–,–,–,0.651µM,–,–
SMILES,SW480 rerep,12-LOX inh,KB-3-1 cytotox,KB-V1 MDR tox,MCF10A rereplic,PINK1 expr mod
Cn1c(N)c(-c2csc(Nc3ccccc3)n2)c(=O)n(C)c1=O,·,45µM,·,·,·,·
S=C1Cc2ccccc2C(c2ccc(Cl)cc2)N1 (centres undefined),?,?,–,–,16µM,–
Cc1cc(C(=O)COC(=O)Cc2n[nH]c(=O)c3ccccc23)c(C)n1-c1ccc2c(c1)OCO2,–,–,–,?,–,–
NC(Cc1ccccc1)C(=O)N1CCC2(CC1)CN(C(=O)c1ccc(Cl)cc1)CCO2 (centres undefined),·,–[6.33 µM],·,·,·,·
Nc1nonc1C(=O)NCCNC(=O)c1ccccc1F,–,–,–,?,–,–
O=[N+]([O-])c1ccc(Sc2nnnn2-c2ccccc2)nc1,6.5µM,–,?,?,3.7µM,–
O=C(O)c1ccc(Nc2nc(-c3ccc(Cl)cc3)cs2)cc1O,·,10µM,·,·,·,·
CC1C(=O)Nc2ccccc2N1C(=O)c1ccc(O)cc1 (centres undefined),–,–,–,–,–,–
COC(=O)c1c(-c2ccccc2)csc1NC(=O)c1c(-c2ccccc2)noc1C,?,?,–,5.8µM,?,–
Cc1cc(NC(=O)CSc2nc3ccccc3c(=O)n2Cc2ccc(F)cc2)no1,–,–,–,–,?,?
CCn1c2ccccc2c2nc3ccccc3nc21,–,·,–,–,13µM,–
CN(CC(=O)Nc1cccc(F)c1)C(=O)c1nn(Cc2ccccc2)c(=O)c2ccccc12,·,–,·,·,·,·
COc1cccc(Nc2c3c(nc4c(-c5ccccc5)c(C)nn24)CCC3)c1,?,–,?,18µM,21µM,–
CCCCn1nc(NC(=O)c2cccs2)c2cc3cc(OC)ccc3nc21,11.6µM,–,–,?,?,–
CCOc1ccc(S(=O)(=O)N2CCN(c3ccccc3F)CC2)c2cccnc12,16µM,–,–,?,–,–
O=C(O)COc1ccc(NC(=O)c2ccc(NC(=O)c3ccco3)cc2)cc1,–,–,–,–,–,–
COC(=O)[C@]12CCCCC=C1N(Cc1cccc3ccccc13)C(=O)[C@H](CC(=O)NCc1cccs1)C2,·,–,?,16µM,·,–
COc1ccc(C2c3c(oc4ccccc4c3=O)C(=O)N2CC2CCCO2)cc1 (centres undefined),?,–,–,?,–,·
COc1cccc(-c2ocnc2C(=O)Nc2ccc(C(C)C)cc2)c1,·,–,·,·,·,·
O=C(Cc1ccncc1)N1CCC2(CC1)NCCc1c2[nH]c2ccccc12,·,–,·,·,·,·
COc1cccc(C)c1NC(=O)c1cccc(CN2CCCC(C)C2)c1 (centres undefined),·,–,·,·,·,·
CCOC(=O)c1[nH]c(C)c(C(=O)OCc2ccccc2F)c1C,7.3µM,–,4.6µM,2.3µM,8.2µM,–
NC(=O)c1cc(Br)cc2c3c([nH]c12)CCCC3,?,?,8.2µM,16.4µM,?,–
Cc1[nH]c2c(C)cccc2c1CCNC(=O)c1ccc2c(c1[N+](=O)[O-])C(=O)c1ccccc1C2=O,18.4µM,–,?,–,7.94µM,–
c1ccc(SCCN2CCN(c3ccccc3)CC2)cc1,–,12.6µM,–,–,?,–
Cc1ccc(C(=O)CC2(O)C(=O)N(CN3CCOCC3)c3ccccc32)s1 (centres undefined),·,–,·,·,·,·
COc1ccc(CN(C)c2ccc(S(=O)(=O)N3CCN(C)CC3)cc2[N+](=O)[O-])cc1OC,–,?,?,?,–,–
CCOc1ccc(-c2nnn(CC(=O)c3cc(OC)ccc3OC)n2)cc1,–,–,14.6µM,5.17µM,?,–
CCCCCCc1cc2cc(-c3nnc(-c4ccccc4OC)o3)c(=O)oc2cc1O,1.16µM,–,?,16.4µM,–,?
Cn1c(=O)c2c(nc(SCC(=O)NCc3ccco3)n2C)n(C)c1=O,–,–,–,–,–,·
